Laboratory results as given in PubChem BioAssay (Tox21).
Results filed as inconclusive are left out. The source made the active and inactive calls. Unless noted, the call rests on the fitted dose curve; in most records, active means well fitted curve in the direction sought with a large enough effect in the repeat runs; inconclusive means weak or mixed curves; inactive means no such curve, though single readings can be large; an effect the other way counts as inactive or inconclusive.

Experiments:
[1] = qHTS assay to identify small molecule agonists of the hypoxia (HIF-1) signaling pathway - cell viability counter screen (AID 1224844; calls by dose curve; further: nearly all actives have a fitted effect of over 50% in size; further: potency means the concentration at half of the fitted maximal effect)
In short: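 Viability counter screen: HRE-bla ME-180 cells plated 5 hrs before compound addition, treated 17 hrs at 37C and 5% CO2, then CellTiter-Glo added after the FRET reporter read; luminescence after 30 min.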

[2] = qHTS assay to identify small molecule agonists of H2AX (AID 1224845; active means well fitted activation curve with a large enough effect in the signal ratio in the repeat runs, not every such curve was filed as active; the % refers to the signal ratio)
In short: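 Wild-type CHO-K1 cells, plated overnight, exposed 3hr at 37C to 15 concentrations (0.76% DMSO final). Lysed, then HTRF anti-pH2AX (S139) cryptate and anti-H2AX-d2 antibodies, 24 hr room temperature; 665/620 nm emission read.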

[3] = qHTS assay to identify small molecule agonists of the hypoxia (HIF-1) signaling pathway (AID 1224846; active means well fitted activation curve with a large enough effect in the signal ratio in the repeat runs, not every such curve was filed as active; the % refers to the signal ratio)
In short: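 Agonist mode reporter screen. ME-180 cells stably expressing bla under HRE control received test compounds in DMSO for 17 hrs (37C, 5% CO2), and beta-lactamase activity was then detected with the CCF4-AM FRET substrate.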

[4] = qHTS assay to identify small molecule agonists of H2AX - cell viability counter screen (AID 1224847; calls by dose curve; further: top concentration of the series differs between compounds; nearly all actives have a fitted effect of over 30% in size)
In short: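 Counter-screen for viability: CellTiter-Glo ATP luminescence read after 3 h compound treatment (15-point titration, 0.76% DMSO final) of CHO-K1 cells at 37C, with 30 min room-temperature reagent incubation.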

[5] = qHTS assay to identify small molecule antagonists of the estrogen related receptor (ERR) signaling pathway from Tox21 library (AID 1224848); further: nearly all actives have a fitted effect of over 50% in size
In short: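 Compounds dissolved in DMSO are pin-transferred onto ERR reporter cells (2,000 per well) that have settled for 6 h at 37 C. Plates then incubate 18 h at 37 C before ONE-Glo luciferase reagent and a luminescence read 30 min later.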

[6] = qHTS assay to identify small molecule agonists of the estrogen related receptor (ERR) signaling pathway from Tox21 library (AID 1224849; calls by dose curve; further: nearly all actives have a fitted effect of over 15% in size); conditions: ERR reporter cell line, ONE-Glo luciferase, 18 h; at 92.4 µM (top of the series) unless noted
In short: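 Quantitative HTS in agonist format: NTP ERR cell line, compounds transferred in DMSO after 6 h plating, 18 h incubation at 37 C, ONE-Glo luminescence endpoint.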

[7] = qHTS RealTime-Glo MT Cell Viability Assay in HepG2 cells - 24 hour (AID 1224867); further: nearly all actives have a fitted effect of over 50% in size
In short: (§1)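 HepG2 suspension premixed with RealTime-Glo reagents is plated at 600 cells per well and left 5 h at 37 C/5% CO2. Compounds in DMSO then go in, and bioluminescence reflecting viable cell number is recorded over 40 h.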

[8] = A CellTox Green Cytotoxicity Assay to monitor cytotoxicity in HEK293 cells - 0 hour (AID 1224869); further: nearly all actives have a fitted effect of over 50% in size
In short: (§2)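 Dead-cell fluorescence measured kinetically: asymmetric cyanine dye, HEK293, 600 cells/well, 5 h settle, 23 nL cpd/DMSO, 37 C, reads 0–40 h every 8 h.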

[9] = qHTS RealTime-Glo MT Cell Viability Assay in HepG2 cells - 40 hour (AID 1224870); further: nearly all actives have a fitted effect of over 50% in size
In short: (§3)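 HepG2 cells (600/well) mixed with RealTime-Glo MT reagent, settled 5 h at 37 C/5% CO2 before compound addition. Nonlytic NanoLuc luminescence from viable-cell prosubstrate reduction read repeatedly during 40 h treatment at 37 C.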

[10] = A CellTox Green Cytotoxicity Assay to monitor cytotoxicity in HEK293 cells - 40 hour (AID 1224871); further: nearly all actives have a fitted effect of over 45% in size
In short: as §2

[11] = qHTS RealTime-Glo MT Cell Viability Assay in HEK293 cells - 16 hour (AID 1224872)
In short: (§4)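 Reads taken at 0, 8, 16, 24, 32 and 40 h from the same wells. HEK293 cells (600/well) carried RealTime-Glo reagents from seeding, with compound added after a 5 h settle at 37 C.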

[12] = qHTS RealTime-Glo MT Cell Viability Assay in HepG2 cells - 8 hour (AID 1224873); further: nearly all actives have a fitted effect of over 55% in size
In short: as §3

[13] = qHTS RealTime-Glo MT Cell Viability Assay in HEK293 cells - 40 hour (AID 1224874); conditions: RealTime-Glo luminescence; max response: hits give low values; further: nearly all actives have a fitted effect of over 50% in size
In short: (§5)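 600 HEK293 cells per well, dispensed already mixed with RealTime-Glo MT reagents. Compound dosing came 5 h later. The same wells were read for luminescence at 0, 8, 16, 24, 32 and 40 h of exposure at 37 C.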

[14] = A CellTox Green Cytotoxicity Assay to monitor cytotoxicity in HEK293 cells - 24 hour (AID 1224875); further: nearly all actives have a fitted effect of over 45% in size
In short: as §2

[15] = A CellTox Green Cytotoxicity Assay to monitor cytotoxicity in HepG2 cells - 16 hour (AID 1224876); further: nearly all actives have a fitted effect of over 45% in size
In short: (§6)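 First, HepG2 cells (600/well) mixed with reagent were plated; second, after 5 h at 37 C they received compounds via pintool; third, fluorescence was measured at 0 h through 40 h at 8 h intervals.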

[16] = qHTS RealTime-Glo MT Cell Viability Assay in HepG2 cells - 32 hour (AID 1224877); further: nearly all actives have a fitted effect of over 55% in size
In short: as §1

[17] = A CellTox Green Cytotoxicity Assay to monitor cytotoxicity in HepG2 cells - 24 hour (AID 1224878); further: nearly all actives have a fitted effect of over 45% in size; further: potency means the concentration at half of the fitted maximal effect
In short: as §6

[18] = A CellTox Green Cytotoxicity Assay to monitor cytotoxicity in HepG2 cells - 40 hour (AID 1224879); further: nearly all actives have a fitted effect of over 40% in size
In short: as §6

[19] = qHTS RealTime-Glo MT Cell Viability Assay in HEK293 cells - 0 hour (AID 1224880)
In short: as §5

[20] = qHTS RealTime-Glo MT Cell Viability Assay in HEK293 cells - 32 hour (AID 1224868)
In short: as §4
On the % scale 0 is the no-effect control and ±100 the full control effect.

CC(O)C1CCCCC1 (stereo not drawn)
inactive: Potency [1] | Potency [2] | outcome [3] | Potency [4] | Potency [5] | activity change, positive = activation [6] 6.48% | Potency [7] | Potency [8] | Potency [9] | Potency [10] | Potency [11] | Potency [12] | max response [13] 3.26% | Potency [14] | Potency [15] | Potency [16] | Potency [17] | Potency [18] | Potency [19]

C#CCOC(=O)[C@@H](C)Oc1ccc(Oc2ncc(Cl)cc2F)cc1
inactive: Potency [1] | Potency [2] | outcome [3] | Potency [4] | Potency [5] | activity change, positive = activation [6] -13.6% | Potency [7] | Potency [20] | Potency [8] | Potency [9] | Potency [10] | Potency [11] | Potency [12] | max response [13] -16.3% | Potency [15] | Potency [16] | Potency [17] | Potency [18] | Potency [19]

O=C(NN1CCCC1)NS(=O)(=O)c1ccc(Cl)cc1
inactive: Potency [1] | Potency [2] | outcome [3] | Potency [4] | Potency [5] | activity change, positive = activation [6] 5.66% [at 42.5 µM] | Potency [7] | Potency [20] | Potency [8] | Potency [9] | Potency [10] | Potency [11] | Potency [12] | max response [13] 15.3% | Potency [14] | Potency [15] | Potency [16] | Potency [17] | Potency [18] | Potency [19]

O=C(O)C(c1ccc(Cl)cc1)c1ccc(Cl)cc1
inactive: Potency [1] | Potency [2] | outcome [3] | Potency [4] | activity change, positive = activation [6] -7.31% | Potency [7] | Potency [20] | Potency [8] | Potency [9] | Potency [10] | Potency [11] | Potency [12] | max response [13] -1.91% | Potency [15] | Potency [16] | Potency [18] | Potency [19]

Nc1nc(N)c(-c2ccccc2)s1
inactive: Potency [1] | Potency [2] | outcome [3] | Potency [4] | Potency [5] | activity change, positive = activation [6] 3.26% [at 42.5 µM] | Potency [7] | Potency [20] | Potency [8] | Potency [9] | Potency [10] | Potency [11] | Potency [12] | Potency [14] | Potency [15] | Potency [16] | Potency [17] | Potency [19]

CCCCCCCCCO
inactive: Potency [1] | Potency [2] | outcome [3] | Potency [4] | activity change, positive = activation [6] 5.42% | Potency [7] | Potency [20] | Potency [8] | Potency [9] | Potency [10] | Potency [11] | Potency [12] | Potency [14] | Potency [15] | Potency [16] | Potency [17]

COC(=O)C(C)=O
inactive: Potency [1] | Potency [2] | outcome [3] | Potency [4] | activity change, positive = activation [6] -4.12% | Potency [7] | Potency [20] | Potency [8] | Potency [9] | Potency [11] | Potency [12] | Potency [14] | Potency [15] | Potency [16] | Potency [17] | Potency [18] | Potency [19]

CN1CCC(=C2c3ccccc3CCc3sccc32)CC1
active: Potency [1] 16.9 µM | Potency [17] 23.9 µM
inactive: Potency [2] | outcome [3] | Potency [4] | Potency [5] | activity change, positive = activation [6] -9.84% [at 42.5 µM] | Potency [7] | Potency [8] | Potency [9] | Potency [11] | Potency [12] | Potency [16]

Cc1ccc(C(N)=O)cc1N
inactive: Potency [1] | Potency [2] | outcome [3] | Potency [4] | Potency [5] | activity change, positive = activation [6] -0.06% | Potency [7] | Potency [20] | Potency [8] | Potency [9] | Potency [10] | Potency [11] | Potency [12] | max response [13] 10% | Potency [14] | Potency [15] | Potency [16] | Potency [17] | Potency [18]

Cc1ccc(C)o1
inactive: Potency [1] | Potency [2] | outcome [3] | Potency [4] | activity change, positive = activation [6] 0.55% | Potency [7] | Potency [20] | Potency [8] | Potency [9] | Potency [10] | Potency [11] | Potency [12] | max response [13] -14.9% | Potency [14] | Potency [15] | Potency [16] | Potency [17] | Potency [18] | Potency [19]

Cl/C(=C\n1cncn1)c1ccc(Cl)cc1Cl
inactive: Potency [1] | Potency [2] | outcome [3] | Potency [4] | activity change, positive = activation [6] -21.8% [at 42.5 µM] | Potency [7] | Potency [20] | Potency [8] | Potency [9] | Potency [11] | Potency [12] | max response [13] -23.8% | Potency [14] | Potency [15] | Potency [16] | Potency [18] | Potency [19]

CCCCCC(CO)CCC (stereo not drawn)
inactive: Potency [1] | Potency [2] | outcome [3] | Potency [4] | activity change, positive = activation [6] 2.67% | Potency [7] | Potency [20] | Potency [8] | Potency [9] | Potency [10] | Potency [11] | Potency [12] | Potency [14] | Potency [15] | Potency [16] | Potency [17] | Potency [19]

Cc1occc1S
inactive: Potency [1] | Potency [2] | outcome [3] | Potency [4] | Potency [5] | activity change, positive = activation [6] 9.5% | Potency [7] | Potency [20] | Potency [8] | Potency [9] | Potency [10] | Potency [11] | Potency [12] | max response [13] 3.01% | Potency [14] | Potency [15] | Potency [16] | Potency [18] | Potency [19]

CCOc1ccc(NC(=O)CC(C)=O)cc1
inactive: Potency [1] | Potency [2] | outcome [3] | Potency [4] | activity change, positive = activation [6] -8.93% | Potency [7] | Potency [20] | Potency [8] | Potency [9] | Potency [10] | Potency [11] | Potency [12] | max response [13] -6.1% | Potency [15] | Potency [16] | Potency [17] | Potency [18] | Potency [19]
